In all, about 360,000 compounds went through this assay and about 11,000 (3.1%) were called active. Inconclusive results (about 4%) are left out. Shown is part of a subset that was picked to be rich in actives. A number with no mark means an inactive call. Calls come from the whole dose curve; as a rule, active = well fitted inhibition curve with a large enough effect; inconclusive = small, poorly fitted or top-dose-only effect; inactive = no such curve, though single readings can be large or run the other way.
Molecular target: Schistosoma mansoni thioredoxin glutathione reductase (TGR) (UniProt Q962Y6)
Assay: qHTS Assay for the Inhibitors of Schistosoma Mansoni Peroxiredoxins; note: nearly all actives have a fitted effect of over 60% in size
Details: purified TGR, DTNB reduction, TNB absorbance 405 nm; series mostly up to 114 µM; activity change, negative = inhibition: at the top concentration
From the text: Schistosomiasis is a major neglected tropical disease that currently affects over 200 million. It is caused by different species of flatworms, such as Schistosoma mansoni. Over the last century, drugs to treat the disease have evolved from potassium antimonyl tartrate, artemisinin, oxamniquine, to praziquantel, with praziquantel remaining the universally-used single drug of choice over the past three decades. However, transmission rates have changed little with praziquantel, and there is evidence for the development of drug resistant parasites. Because there is currently no suitable alternative therapy available, there is an urgent need to identify new targets and drugs for schistosomiasis treatment. Thioredoxin glutathione reductase (TGR), one uniquely positioned S. mansoni enzyme, has been identified as a major component of the worms' distinct and compressed antioxidant "firewall". TGR is a multifunctional enzyme that catalyzes the interconversion between reduced and oxidized forms of both glutathione (GSH) and thioredoxins, thus making it an attractive new antiparasitic target. Recently, a quantitative high-throughput screen of the NIH Molecular Libraries Small Molecule Repository (MLSMR, ~71K at the time of the screen in 2007) was performed using an assay that targeted both TGR and peroxiredoxin2 (Prx2, an H2O2-reducing enzymatic component of the S. mansoni redox "firewall") by following the decrease of NADPH fluorescence. […] Additional mechanistic link between exogenous NO donation and parasitic injury for the oxadiazole-2-oxide class of compounds was also expanded and better defined. Although the screen addressed both TGR and Prx2, the assay required post-screen target deconvolution for further characterization of the actives. In addition, the fluorescence assay was also subject to fluorescence interference from compound library members. We have developed a 1536-well-based kinetic HTS assay to address TGR alone. The assay followed the reduction of 5, 5'-dithiobis (2-nitrobenzoic acid) (DTNB) (Ellman's reagent) by NADPH and measured the increase in absorbance at 412 nm of the reaction product, TNB. […] This assay format can be used to screen the current MLSMR collection (with >300K compounds available) to find novel TGR inhibitors. Furoxan is a good choice to serve as a positive control in the primary HTS assay.
Three microliters of reagents (100 uM NADPH and 20 nM TGR or 100 uM NADPH as no-enzyme control) were dispensed into 1,536-well black clear-bottomed plates. Compounds (23 nL) were transferred via Kalypsys pin tool equipped with 1536-pin array (10 nL slotted pins, V&P Scientific, San Diego, CA). The plates were then be incubated for 15 min at room temperature, and 1 uL aliquot of 500 uM NADPH were added, immediately followed by a 1 uL aliquot of 15 mM DTNB to start the reaction. The plate was transferred to a ViewLux high-throughput CCD imager (Perkin-Elmer, Wellesley, MA) where kinetic measurements of the TNB absorbance were acquired using a 405 excitation filter. Throughout the screen, reagent bottles and all liquid lines were made light-tight to minimize reagent degradation. All screening operations were performed on a fully integrated robotic system (Kalypsys, San Diego, CA) containing one RX-130 and two RX-90 anthropomorphic robotic arms (Staubli, Duncan, SC). Library plates were screened starting from the lowest and proceeding to the highest concentration, and a "double-dipping" step of the highest concentration was required to access higher concentrations of compounds. Vehicle-only plates, with DMSO being pin-transferred to the entire column 5-48 compound area, were inserted uniformly at the beginning and the end of each library in order to monitor for and record any shifts in the background, which can be affected by reagent dispensers or loss in enzyme activity overtime. […]
% is set by controls: 0 for no effect and ±100 for the full control effect; potency is the fitted concentration of half-maximal effect.

SMILES	activity change, negative = inhibition	Potency
CN(c1ccccc1)S(=O)(=O)c1ccc(Cl)c(C(=O)OCC(=O)N2CCOCC2)c1	-2.25%	–
CCOC(=O)c1ccc(-c2ccc(C(=O)Nc3cccnc3)o2)cc1	0%	–
O=C(c1cccc(S(=O)(=O)Nc2ccccc2Cl)c1)N1CCN(C(=O)c2ccco2)CC1	–	31.6 µM (active)
Cn1c(=O)c2c(ncn2CC(=O)Nc2cccc(C(F)(F)F)c2)n(C)c1=O	7.76%	–
Cc1ccc(CCNC(=O)c2ccc3c(c2)N(Cc2cc(C)ccc2C)C(=O)c2ccccc2S3=O)cc1 (configuration not stated)	9.69%	–
Cc1ccc(C)c(N2CCN(S(=O)(=O)c3ccc4c(c3)C(C(C)C)C(=O)N4)CC2)c1 (configuration not stated)	7.18%	–
COc1ccccc1N1CCN(CCCNC(=O)c2cnn(-c3ccccc3Cl)c2C2CCN(C(=O)OC(C)(C)C)CC2)CC1	-10.9%	–
Cc1oc2cc(Br)c(O)c(Br)c2c1C(=O)c1ccccc1	–	15.8 µM (active)
O=C(NCCCO)c1nn(-c2ccc(Cl)cc2)nc1CO	5.54%	–
COC(=O)c1cc(C)sc1NC(=O)CC1Nc2ccccc2NC1=O (configuration not stated)	-27.8%	–
Cc1ccc(S(=O)(=O)NCc2nc3nc(C)cc(C)n3n2)cc1	-1.78%	–
Cc1ccc(OCCSc2nc3ccc(NC(=O)COc4ccc(C)cc4)cc3s2)cc1	1.48%	–
OCc1cnc(SCc2ccc(F)cc2)n1Cc1ccc(F)cc1	-8.02%	–
O=C(COC(=O)c1cnc(Cl)c(Cl)c1)NCc1ccco1	7.2%	–
CCOc1ccc(N2C(=O)CSC2=NC#N)cc1	-3.07%	–
Cc1cccc(C(=O)NC(=S)N(C)C2CCCCC2)c1	7.05%	–
Cc1cc(C)cc(NC(=O)Cc2csc(C)n2)c1	8.94%	–
O=C(CSc1ccc(-c2ccccn2)nn1)Nc1ccccc1	1.31%	–
Cc1ccsc1CN(C(=O)c1oc2ccc(Br)cc2c1C)C1CCS(=O)(=O)C1 (configuration not stated)	17.6%	–
O=C(Cn1cnc2c(oc3ccccc32)c1=O)Nc1ccc(OC(F)(F)F)cc1	6.89%	–
CCOC(=O)N1CCc2c(sc3c2c(=O)n(-c2ccc(CC)cc2)c(=O)n3C)C1	4.2%	–
COc1ccc(CN(Cc2ccc(OC)cc2)C(=O)c2cccs2)cc1	15.4%	–
CC(=O)c1ccc(S(=O)(=O)Nc2ccc(C(=O)NCC(c3ccccc3)N(C)C)cc2)cc1 (configuration not stated)	–	14.1 µM (active)
CN(C)S(=O)(=O)c1cccc(NC(=O)COC(=O)/C=C/c2cccs2)c1	-1.01%	–
O=C(/C=C/c1ccco1)NC(=S)Nc1ccccc1Br	–	35.5 µM (active)
COc1ccc(CC(=O)NCCc2sc3nc(-c4ccc(OC)cc4)nn3c2C)cc1	-2.43%	–

SMILES	activity change, negative = inhibition	Potency
COc1ccc(Cl)cc1NC(=O)Cn1nc(-c2ccc(C)cc2)n(C)c1=S	-1.27%	–
Cc1n[nH]c(=O)c2c(NC(=O)COC(=O)c3ncc(Cl)c(Cl)c3Cl)oc(C)c12	–	15.8 µM (active)
COc1ccc(Cl)cc1-n1c(CCC(=O)O)ccc1-c1ccc(C)cc1	–	39.8 µM (active)
Cc1ccc(CN2CCC(CNC(=O)c3cnn(-c4ccccc4Cl)c3C3CCN(C(=O)OC(C)(C)C)CC3)CC2)cc1	-7.74%	–
O=C(NCc1ccco1)C(c1ccncc1)N(C(=O)Cn1nnc2ccccc21)c1ccccc1 (configuration not stated)	-2.1%	–
Cc1cc(S(=O)(=O)Nc2ccc(C(=O)NCC(c3ccco3)N3CCCC3)cc2)ccc1F (configuration not stated)	-8.98%	–
CCOC(=O)c1ccc(NC(=O)c2ncn(-c3ccccc3)n2)cc1	-0.841%	–
Cc1ccc(-c2nn(-c3cccc(F)c3)cc2CNCCc2ccncc2)o1	-22.6%	–
COc1ccc(C(=O)C[n+]2ccc(C)cc2)cc1	3.8%	–
COc1cccc(-n2c(SCC(=O)c3c[nH]c4ccccc34)nc3ccccc3c2=O)c1	1.41%	–
Cc1coc2c(O)cc3c(c12)OC1(N2CCCCC2)C(=O)NCCCC31 (configuration not stated)	–	17.8 µM (active)
Cc1cc(C)c2c(n1)nn1c(-n3ccnc3)cc(C)nc21	–	35.5 µM (active)
Cc1cccc(Oc2c([N+](=O)[O-])c(=O)n(C)c3ccccc23)c1	–	3.98 µM (active)
O=c1cc(-c2ccccc2)nc(N2CCCCC2)[nH]1	0%	–
CCOC(=O)c1c(NC(=O)/C=C/c2ccc(OC)cc2)sc2c1CCC(C)C2 (configuration not stated)	2.9%	–
Cc1cccc(N2CCN(C(=O)Cn3ncc4c5ccccc5n(C)c4c3=O)CC2C)c1 (configuration not stated)	5.55%	–
Brc1ccc(C2=CC(c3ccco3)n3ncnc3N2)cc1 (configuration not stated)	–	17.8 µM (active)
O=C(CSc1nnc(-c2c[nH]c3ccccc23)n1-c1ccc(F)cc1)NCc1ccco1	-24.4%	–
COc1ccc(OC)c(-c2csc(-c3c(N)c(C(=O)c4ccccc4)n4ccccc34)n2)c1	-0.11%	–
CCCc1nn2c(=O)cc(COC(=O)c3ccc(NC(=O)C(C)Oc4ccccc4)cc3)nc2s1 (configuration not stated)	-1.34%	–
O=c1[nH]c(CSc2ncc(-c3ccc(F)cc3)n2Cc2ccco2)nc2ccccc12	0%	–
COc1ccccc1CNC(=O)c1ccc(-n2c(C)cc3c2CCCC3)cc1	-25.8%	–
CCc1cc2c(cc3c(=O)n(CC(=O)NCc4cccc(Cl)c4)nc(CC)n32)s1	4.93%	–
CCOC(=O)c1ccc(NC(=O)CC2C(=O)N(c3ccccc3)C(=O)N2Cc2cccs2)cc1 (configuration not stated)	4.52%	–
CN(c1ccccc1)S(=O)(=O)c1ccc(Cl)c(C(=O)OCC(=O)NCc2ccco2)c1	–	22.4 µM (active)
Cc1ccc(/C=C/C(=O)O)cc1S(=O)(=O)N1CCC(Cc2ccccc2)CC1	–	25.1 µM (active)

SMILES	activity change, negative = inhibition	Potency
Cc1csc2nc(COc3ccc(NC(=O)COc4ccccc4)cc3)cc(=O)n12	5.27%	–
C=CCn1c(CSc2nc3ccccc3s2)nnc1SCC(=O)NCc1ccco1	–	11.2 µM (active)
COc1cc(-c2noc(-c3ccc(N4CCCC4)c([N+](=O)[O-])c3)n2)cc(OC)c1OC	-30%	–
CN1C(=O)/C(=N/OC(=O)c2ccccc2Br)c2ccccc21	–	12.6 µM (active)
Cc1nn(C(C)C(=O)Nc2ccc(C(C)C)cc2)c(=O)c2c1sc1ccccc12 (configuration not stated)	-4.07%	–
Cc1ccccc1CSc1nc(-c2ccccc2)nc2c1Cc1c(CO)cnc(C)c1O2	–	39.8 µM (active)
COC(=O)c1ccccc1NC(=S)NC(=O)c1ccccc1F	–	22.4 µM (active)
O=c1cc2nc(-c3ccccc3)nc(SCCOc3ccc(Cl)cc3)n2[nH]1	0.903%	–
COc1ccccc1N1CCN(C(=O)C2CCN(S(=O)(=O)c3c(C)noc3/C=C/c3ccc(C)cc3)CC2)CC1	-4.21%	–
O=C(Nc1ccc(Br)cc1)c1cc2nc(-c3ccccc3)cc(-c3ccccc3)n2n1	6.76%	–
Cn1c(=O)c(=O)n(C)c2cc(NC(=O)c3ccccc3Br)ccc21	0.681%	–
CSCC(NS(=O)(=O)c1ccc(C)cc1)C(=O)O (configuration not stated)	1.42%	–
CCCN(CCC)C(=O)C(Cc1ccccc1)NS(=O)(=O)c1ccc2c(c1)c(=O)n(C)c(=O)n2C (configuration not stated)	-10.4%	–
CCCCN(CCCNC(=O)c1cc(Nc2ccccc2OC)nc2ccccc12)c1ccccc1	-1.75%	–
CCOC(=O)c1sc(NC(=O)CCN2CCOCC2)c(C(=O)OCC)c1C	-3.18%	–
CCCCC12CN3CC(C)(CN(C1)C3c1ccc(O)c(OC)c1)C2=O (configuration not stated)	-4.55%	–
Cc1ccc(-c2c3c(=O)n(C)c(=O)n(C)c3cn2-n2cnnc2)cc1	–	39.8 µM (active)
COc1ccc(OCCCn2cccc2/C=C2/C(=N)N3OC(C)=CC3=NC2=O)cc1	6.24%	–
O=C1c2ccccc2-c2ncnc3c(N4CCOCC4)cc(N4CCOCC4)c1c23	0.658%	–
COc1ccc(NC(=O)CCc2nnc3n(CC(C)C)c(=O)c4ccccc4n23)cc1OC	2.05%	–
Cc1cc(NC(=O)COn2nnc3ccccc32)no1	0.17%	–
Cc1c(Cl)cccc1NC(=O)N1CCN(C(=O)c2nsc3ccccc23)CC1	-2.35%	–
CNC(=O)C1CCN(S(=O)(=O)c2c(C)noc2/C=C/c2cccc(C)c2)CC1	-13.8%	–
Cc1ccc(NC(=O)c2cc(-c3ccc(C)o3)nc3ccccc23)nc1	–	11.2 µM (active)
CCOc1ccc(-n2c(SCC(N)=O)nnc2-c2ccco2)cc1	-34%	–
Cc1cccc2nc(-c3ccc(Cl)s3)c(Nc3ccc4c(c3)OCCO4)n12	2.96%	–

SMILES	activity change, negative = inhibition	Potency
CCO[C@@H]1OC(C(N)=O)=C[C@H](c2ccc(Br)cc2)[C@H]1CCCO	2.27%	–
Cc1cc2c(cc1C)C(c1cccc(OC(C)C)c1)CC(=O)N2 (configuration not stated)	8.08%	–
Cn1c(-c2ccc(F)cc2)cnc1SCC(=O)NNC(=O)Cc1ccccc1	-9.73% [at 57.1 µM]	–
COc1ccc(-c2cc(NCc3ccc(F)cc3)n3cnnc3n2)cc1	-4.05%	–
O=C(O)CCS(=O)(=O)c1ccc(-c2ccccc2)cc1	-10.8%	–
CC1CCN(CC(=O)c2c[nH]c3ccccc23)CC1	2.55%	–
CC(=O)Nc1ccc(NC(=O)CN2CCCC(C)C2)c(Cl)c1 (configuration not stated)	9.99% [at 11.4 µM]	–
CC1=C(C)C(=O)OC(C(C)C2CCC3C4CC=C5CC(OC6OC(COC7OC(CO)C(O)C(O)C7O)C(O)C(O)C6O)CC(O)C5(C)C4CCC23C)C1 (configuration not stated)	-24.4%	–
CCN(CC)S(=O)(=O)c1nnc(NC(=O)COc2ccccc2Cl)s1	9.78%	–
COc1ccccc1/C=C/C1=NC(=C\N(C)C)/C(=O)O1	-9.84%	–
Cc1ccccc1N1C(=O)C2ON(c3ccccc3)C(c3ccncc3)C2C1=O (configuration not stated)	–	44.7 µM (active)
O=C(CSCc1cnn(-c2ccccc2)c1-n1cccc1)NCc1ccccc1Br	23.9%	–
Cc1cc(C(=O)NC2CCCc3c2cnn3-c2cccc(C)c2C)c(C)o1 (configuration not stated)	–	35.5 µM (active)
CN(Cc1ccccc1)c1ccc(-c2nc(-c3ccccc3)no2)cc1[N+](=O)[O-]	2.45%	–
CCOC(=O)c1c(-c2ccccc2)oc2ccc(OC(=O)N(C)C)cc12	-10.8%	–
CCN(CC)S(=O)(=O)c1ccc2c(c1)c(=O)c(C(=O)N1CCN(c3cccc(Cl)c3)CC1)cn2C	-3.45%	–
Cc1cc(C)nc(NS(=O)(=O)c2ccc(NC(=O)c3cc(=O)c4ccc(C)c(C)c4o3)cc2)n1	8.3%	–
CCCCC(CC)CNC(=O)C(=O)C1C(=O)Nc2ccccc21 (configuration not stated)	1.5%	–
C=CCSc1nnc(N2C(=O)C(O)=C(C(=O)c3ccco3)C2c2ccc(F)cc2)s1 (configuration not stated)	–	14.1 µM (active)
CCn1c2c(c(=O)n3ncc(C(=O)N4CCN(c5ccccc5)CC4)c13)CN(Cc1ccc(OC)cc1)CC2	-22.6%	–
Cc1ccc(Cn2c(C)c3cnn(CC(=O)NCc4ccccc4)c(=O)c3c2C)cc1	-8.1%	–
CCOC(=O)c1cc2c(=O)n3ccccc3nc2n(CC2CCCO2)c1=NC(=O)c1ccccc1Br (configuration not stated)	4.51%	–
CCOC(=O)c1[nH]c(C)c(CCC(=O)N2CCN(c3ccccc3)CC2)c1C	7.18%	–
Cc1cccc(N2CCN(C(=O)c3ccc4c(c3)CCN4S(=O)(=O)c3ccccc3)CC2)c1C	4.82%	–

Source: PubChem BioAssay AID485364 (National Center for Advancing Translational Sciences (NCATS), 2010)
